Screens as filed in PubChem.
ssDAF-12 act: activates DAF-12 receptor from parasite S. stercoralis; AID 652126; HEK293 ssDAF-12/GRIP1 lit1-tk-luc reporter, luminescence; % of 3 µM dafachronic acid response; 370,000 tested, 1% active; activation, % at 6.8 µM;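 active means activation above the mean over all tested compounds plus 3 SD, cut at about 0.9% in these data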
SMARCA2 act: activators of SMARCA2 function. MG213 cells, MMTV-luciferase reporter, dexamethasone, overnight. activation, % at 9.1 µM. 370,000 tested, 1% active. AID 652017; in the data active means activation above about 7.8%
DAX1 inh-1: DAX1 (NR0B1) inhibition, primary screen | HEK293T StAR-luciferase reporter, SF-1/DAX-1 repression relief | inhibition, % at 6.8 µM | 370,000 tested, 1.1% active | AID 652010;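 active means inhibition above the mean over all tested compounds plus 3 SD, cut at about 3.6% in these data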;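 further: higher inhibition means more luminescence from relief of DAX-1 repression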
hcDAF-12 act: activates DAF-12 receptor from parasite H. contortus | AID 652067 | HEK293 hcDAF-12 lit1-tk-luc reporter, luminescence; 0% DMSO, 100% Δ7-dafachronic acid | 370,000 tested, 1.4% active | activation, % at 6.8 µM;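 active means activation above the mean of all tested compounds plus 3 SD, cut at about 5.5% in these data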
hgDAF12 agonist: activates the H. glycines DAF-12 receptor ligand-binding domain; HEK293 GAL4-hgDAF12 UAS-luciferase reporter, agonist luminescence; normalized to butyrate control; activation, % at 6.8 µM; 370,000 tested, 1.8% active;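 active means activation above a cutoff set at the mean of all screened compounds plus 3 SD, cut at about 10% in these data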
DAX1 inh-2: NR0B1 (DAX1) inhibition; 340,000 tested, 0.99% active; P51843; inhibition, % at 6.75 µM; AID 504766; HEK293 Gal4-DAX1 luciferase reporter, luminescence;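 active means inhibition above the mean over all tested compounds plus 3 SD, cut at about 4.2% in these data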;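 further: inhibition shows as a rise in luminescence from relieved DAX1 repression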
Target sequence (P51843 207-470 limits assumed): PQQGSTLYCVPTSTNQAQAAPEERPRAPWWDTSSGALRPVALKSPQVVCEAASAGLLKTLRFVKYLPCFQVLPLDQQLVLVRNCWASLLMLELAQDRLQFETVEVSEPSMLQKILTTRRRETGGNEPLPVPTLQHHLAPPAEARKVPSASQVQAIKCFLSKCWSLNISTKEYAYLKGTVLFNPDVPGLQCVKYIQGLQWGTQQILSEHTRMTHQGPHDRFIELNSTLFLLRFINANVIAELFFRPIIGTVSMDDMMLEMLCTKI
Each line names hits and unclear results; the compound was inactive in the other large screens. Most compounds without a hit are left out; they make up all but 4.8% or so of the library.

Cc1ccc(OCC(=O)c2c[nH]c3ccccc23)c([N+](=O)[O-])n1	hcDAF-12 act 6.3
Cc1ccc(C(=O)OCC(=O)c2c[nH]c3ccccc23)cc1	ssDAF-12 act 1.9, hcDAF-12 act 6.5
COc1ccc(C2c3[nH]c4ccccc4c3C[C@H]3C(=O)N(c4ccccc4C(=O)N4CCC[C@H]4C(=O)O)C(=O)N23)cc1 (stereo partly drawn)	DAX1 inh-2 5.2
O=C(N/N=C\c1ccc(Oc2ccccc2)cc1)c1csnn1	hgDAF12 agonist 11, DAX1 inh-2 5.4
COP(=O)(O)C[C@@H]1CCc2cc(C)cc([C@H](CC(C)C)NC(=O)OCc3ccccc3)c2O1	none (no result: DAX1 inh-2)
C=CC(=O)NC1CCCCN(CC)C1=O (stereo not drawn)	none (no result: DAX1 inh-2)
C[C@@H]1CN([C@H](C)CO)C(=O)CCCn2nncc2CO[C@H]1CN(C)Cc1ccc2cccnc2c1	none
O=C(OCC(=O)c1ccc(Cl)s1)c1cnccn1	none
CN(C)CCN(C(=O)c1ccc2c(c1)OCCO2)c1nc2cc3c(cc2s1)OCO3	none
COC(=O)c1ccc(NC(=O)C(=O)c2c[nH]c3ccccc23)cc1	ssDAF-12 act 1.8, hcDAF-12 act 6.3
COCC1CCCN(C(=O)c2cc(COc3ccc(C(C)=O)cc3)on2)C1 (stereo not drawn)	DAX1 inh-1 4.2, hcDAF-12 act 5.7
COc1cc(C(=O)Nc2nc3ccc(S(C)(=O)=O)cc3s2)cc(OC)c1C	none
CCCC(=O)OCC(=O)Nc1ccc(N=Nc2ccccc2)cc1	hcDAF-12 act 5.7, hgDAF12 agonist 11.3
COc1ccc2c(c1)c(=O)oc1cc(O)ccc12	DAX1 inh-2 4.7
COc1ccc(CCCC(=O)O)c(C)c1	ssDAF-12 act 1.5
CCc1nc2c(OCCC3CCCCC3)cccn2c1N(C)C(=O)COc1ccccc1	none (no result: DAX1 inh-2)
N/C(=N\OC(=O)c1ccc(Br)cc1)c1ccccc1	hgDAF12 agonist 12
C[C@H](NC(=O)[C@H](Cc1ccccc1)n1c(=O)[nH]c2ccccc2c1=O)C(=O)N1CCC(C(=O)O)CC1	DAX1 inh-2 4.9
O=C(CN1C(=O)NC2(CCCC2)C1=O)Nc1nc2ccccc2s1	hcDAF-12 act 5.8
CCCCOC(=O)c1ccc(NC(=O)c2cnccn2)cc1	none
Cc1cc(C)c(C(=O)C(C)OC(=O)c2ccc(Cl)nc2)cc1C (stereo not drawn)	none
CCOc1nc(NC2CCCC2)nc(N2CCC(C)CC2)n1	none
CCN(Cc1ccc2c(c1)OCO2)C(=O)CSc1nc(C)nc2sc(C)c(C)c12	none
Cc1cn([C@H]2C[C@H](O)[C@@H](CNS(=O)(=O)c3ccc(NS(=O)(=O)N(C)C)cc3)O2)c(=O)[nH]c1=O	none
N#CC(Cc1ccc(OC(F)F)cc1)c1nc2ccccc2[nH]1 (stereo not drawn)	none
C[C@@H]1COc2cccc(N3CCC[C@@H]3CO)c2S(=O)(=O)N1	none (no result: DAX1 inh-2)
CCOC(=O)CNC(=O)CSc1nnc(NC(=O)c2ccc(C)cc2)s1	hcDAF-12 act 6.4, hgDAF12 agonist 13
N#CCOc1nc(N2CCCC2)nc(N2CCCC2)n1	none
O=C(N/N=C/c1ccco1)c1cnccn1	SMARCA2 act 8.0
O=C(NC1CCCC1)C1CCN(C(=O)c2ccc(Cl)cc2Cl)CC1	none
CC(=O)N1c2ccc(S(=O)(=O)N(C)Cc3ccccc3)cc2CC1C (stereo not drawn)	none
CCCCCC1(C)NC(=S)N(c2ccccc2)N1 (stereo not drawn)	none
COc1cc2cnc(-c3ccccc3)c(-c3cc(OC)c(OC)c(OC)c3)c2cc1OC	none
O=C(c1ccccc1)N1CCc2ccccc21	none
Cn1c(=O)[nH]c(=O)c2c1nc([N+](=O)[O-])n2Cc1ccccc1	none
Clc1ccccc1OCCCn1ccnc1	ssDAF-12 act 1.4
Cc1ccc(-c2cc(NC(=O)Cc3c[nH]c4ccccc34)ccc2N(C)c2cccnc2)cc1	none (no result: DAX1 inh-2)
Brc1ccc(-c2csc(/N=C/N3CCCC3)n2)cc1	none
C[C@@H]1[C@H](O)[C@@H](C)/C=C/C=C/C=C/C=C/C=C/C=C/C=C/[C@H](OC2O[C@H](C)[C@@H](O)[C@H](N)[C@@H]2O)C[C@@H]2O[C@](O)(C[C@@H](O)C[C@@H](O)[C@H](O)CC[C@@H](O)C[C@@H](O)CC(=O)O[C@H]1C)C[C@H](O)[C@H]2C(=O)O (stereo partly drawn)	none (no result: DAX1 inh-2)
CC(Oc1ccc2c3c(c(=O)oc2c1)CCC3)C(=O)NCC1CCC(C(=O)O)CC1 (stereo not drawn)	DAX1 inh-2 4.7
Cc1cc(NCc2ccccc2)n2ncc(-c3ccccc3)c2n1	ssDAF-12 act 0.9, DAX1 inh-1 4.1
CCNS(=O)(=O)c1ccc(CCC(=O)N2CCCC2)cc1	DAX1 inh-2 5.1
